Outcome and AC50 data for 13 molecules are collected here from PubChem BioAssay (EPA / NIEHS).

The nature of experiment [1]: CCTE_Mundy_HCI_Cortical_Synap_Neur_Matur_BPCount: CCTE's Synaptogenesis and Neurite Maturation Assay in rat cortical cells for Branch Point Count, Mundy Lab (AID 2284211). The method in brief: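 HCI read-out of branch points from MAP2/synaptophysin/Hoechst immunofluorescence; rat cortical cultures, AraC DIV 5, dosing DIV 7, fixed DIV 12; fit in positive direction vs DMSO baseline.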

A short description of experiment [2]: CCTE_Mundy_HCI_Cortical_NOG_NeuriteCount: CCTE's Neurite Outgrowth Assay in rat cortical cells for Neurite Count, Mundy Lab (AID 2284212).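 Further: cells fixed about two days after chemical exposure began.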 Put shortly: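 Rat cortical primary cells; compound added 2 h post-plating, 1/10 dilution of working solution. Anti-betaIII-tubulin/AF488 ICC; ArrayScan neurite count vs DMSO.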
Experiment [3] is described as follows: CCTE_Mundy_HCI_Cortical_NOG_NeuriteLength: CCTE's Neurite Outgrowth Assay in rat cortical cells for Neurite Length, Mundy Lab (AID 2284213).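 On AC50: neurites imaged about 48 to 50 h after chemical exposure began.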 Put shortly: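 First, rat primary cortical cells were plated and, 2 h later, given test chemical as a 1/10 dilution. Finally, βIII-tubulin immunostaining enabled automated imaging of neurite length.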
Experiment [4] is described as follows: CCTE_Mundy_HCI_Cortical_Synap_Neur_Matur_NeuriteLength: CCTE's Synaptogenesis and Neurite Maturation Assay in rat cortical cells for Neurite Length, Mundy Lab (AID 2284214). Put shortly:
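Neurite length quantified by automated high-content imaging of MAP2, synaptophysin and Hoechst staining. Rat cortical cells received chemical from DIV 7 to DIV 12 […], glial growth arrested by AraC at DIV 5; DMSO baseline.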

A short description of experiment [5]: CCTE_Mundy_HCI_Cortical_Synap_Neur_Matur_NeuriteSpotCountPerNeuron: CCTE's Synaptogenesis and Neurite Maturation Assay in rat cortical cells for Neurite Spot Count per Neuron Count, Mundy Lab (AID 2284215). Put shortly:
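Developing rat cortical neurons, with glia suppressed by AraC, are exposed to chemicals from DIV 7 to DIV 12. Automated fluorescence imaging of MAP2-labelled neurites and synaptophysin puncta yields a count per neuron, normalised against DMSO wells.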

Experiment [6] can be described thus: CCTE_Mundy_HCI_Cortical_Synap_Neur_Matur_SynapseCount: CCTE's Synaptogenesis and Neurite Maturation Assay in rat cortical cells for Synapse Count, Mundy Lab (AID 2284218). The method in brief:
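High-content imaging of synaptophysin puncta per MAP2-positive neuron (Hoechst nuclei) in rat cortical cells exposed DIV 7–12 after glial arrest with AraC at DIV 5; decrease relative to DMSO scored.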

A short description of experiment [7]: CCTE_Mundy_HCI_hN2_NOG_NeuriteCount: CCTE's Neurite Outgrowth Assay in human hN2 cells for Neurite Count, Mundy Lab (AID 2284219; active means hit-call score of the fitted dose curve at least 0.9, where 1 is the maximum). Put shortly: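 In this morphology assay, hNP1-derived neurons received test chemical 2 h post-plating and were fixed two days later in warm paraformaldehyde/sucrose containing Hoechst 33342. Neurites, labelled by rabbit anti-βIII-tubulin (1:800) and Alexa Fluor-488 (1:500), were counted automatically.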

Experiment [8] is described as follows: CCTE_Mundy_HCI_hN2_NOG_NeuriteLength: CCTE's Neurite Outgrowth Assay in human hN2 cells for Neurite Length, Mundy Lab (AID 2284220; active means hit-call score of the fitted dose curve at least 0.9, where 1 is the maximum). The method in brief: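 Read-out is neurite length from high-content imaging of βIII-tubulin/Alexa Fluor-488-labelled neurons, referenced to DMSO controls.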
Experiment [9] in a line: CCTE_Mundy_HCI_Cortical_Synap_Neur_Matur_NeuriteCount: CCTE's Synaptogenesis and Neurite Maturation Assay in rat cortical cells for Neurite Count, Mundy Lab (AID 2284222).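 On Outcome: exposure from day 7 to day 12 in vitro with readout at day 12.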 The method in brief: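 Chemical exposure runs DIV 7–12 in rat cortical cultures, glia suppressed by AraC at DIV 5; measurement is at DIV 12. Imaging-derived neurite counts are fitted against DMSO baseline.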

A short description of experiment [10]: CCTE_Mundy_HCI_Cortical_Synap_Neur_Matur_CellBodySpotCount: CCTE's Synaptogenesis and Neurite Maturation Assay in rat cortical cells for Cell Body Spot Count, Mundy Lab (AID 2284223). The method in brief:
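Chemicals were applied to AraC-treated rat primary cortical cells at DIV 7 and measured at DIV 12. Fixed cells were labelled for MAP2, synaptophysin and nuclei, and high-content imaging gave cell body synaptophysin spot counts per neuron relative to DMSO.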

The nature of experiment [11]: BSK_BT_PBMCCytotoxicity: PBMC Cytotoxicity Assessment in the BioMAP Diversity Plus: BT Assay (AID 2284225).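 Further: PBMC viability measured by Alamar Blue dye reduction fluorescence.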 Conditions: primary human B cells with PBMC. The method in brief:
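Viability by Alamar Blue reduction (6 h, ex/em 546/580 nm) after 90 h culture of SEB/TSST-1-activated PBMC (20 ng/mL each) given compound 1 h before activation. DMSO served as baseline for curve fitting.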

Read-out in experiment [12]: Secreted IgG (sIgG), gene 3500
As to the kind of experiment: BSK_BT_sIgG: BioMAP Diversity Plus: BT Assay for Secreted IgG (sIgG) Biomarker Activity (AID 2284226). Conditions: primary human B cells with PBMC. The method in brief: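 ELISA quantitation of secreted IgG from human B cells co-cultured with PBMC, sampled 24 h post-dosing. Values fitted relative to DMSO vehicle as baseline, positive fitting direction.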

Experiment [13] is described as follows: BSK_BT_Bcell_Proliferation: Viability Assessment in the BioMAP Diversity Plus: BT Assay for B cell Proliferation (AID 2284227). Conditions: primary human B cells with PBMC. The method in brief:
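SRB-based protein staining (0.1% SRB after 10% TCA fixation, 560 nm) quantifies proliferation in human B cells co-cultured with PBMC, 72 h post-dosing, with signal gain scored relative to DMSO negative control.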

Read-out in experiment [14]: Interleukin 6 (IL6), IL6 (gene 3569)
As to the kind of experiment: BSK_BT_xIL6: BioMAP Diversity Plus: BT Assay for Interleukin 6 (IL6) Biomarker Activity (AID 2284228). To be noted: primary human B cells with PBMC. Put shortly:
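IL-6 secretion measured (Luminex xMAP) in human primary B cell + PBMC co-culture at 24 h of chemical exposure; DMSO served as negative control and activity baseline, with curves fitted for increase.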

Read-out in experiment [15]: Interleukin 17A (IL17A), IL17A (gene 3605)
The experiment is described as follows: BSK_BT_xIL17A: BioMAP Diversity Plus: BT Assay for Interleukin 17A (IL17A) Biomarker Activity (AID 2284229). To be noted: primary human B cells with PBMC. Put shortly: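 Human primary B cells plus PBMC, treated 24 h with chemicals; supernatant IL-17A quantified on Luminex xMAP beads. Gain of signal over DMSO control scored as activity.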

Read-out in experiment [16]: Tumor necrosis factor (Homo sapiens) (UniProt P01375)
The experiment is described as follows: BSK_BT_xTNFa: BioMAP Diversity Plus: BT Assay for Tumor necrosis factor alpha (TNF-alpha) Biomarker Activity (AID 2284230). To be noted: primary human B cells with PBMC. Put shortly:
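Compounds were added to a B cell plus PBMC co-culture, and after 24 h secreted TNF-alpha was quantified with Luminex xMAP technology, with responses fitted upward from the DMSO control.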

Read-out in experiment [17]: Vascular cell adhesion molecule 1 (VCAM1), VCAM1 (gene 7412)
As to the kind of experiment: BSK_MyoF_VCAM1: BioMAP Diversity Plus: MyoF Assay for Vascular cell adhesion molecule 1 (VCAM1) Biomarker Activity (AID 2284231). Conditions: primary human lung fibroblasts. Put shortly: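 VCAM-1 levels, lung fibroblasts, ELISA, 24 h exposure, increase scored relative to DMSO.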

Experiment [18] in a line: TAMU_PeakParms_SingleDonor1434_Chronotropy: Texas A&M University (TAMU) 1.5-hr Human Induced Pluripotent Stem Cell (iPSC)-derived Cardiomyocytes Calcium (Ca+2) Flux Assay for Cardiotoxicity: Chronotropy (changes in peak frequency) (AID 2284217). To be noted: actives raise or lower the signal. Put shortly:
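Beat frequency of single-donor iPSC cardiomyocytes was recorded through a calcium-sensitive dye 1.5 hours after exposure to four concentrations up to 100 uM. An EC05 point of departure was derived.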

The nature of experiment [19]: CCTE_Mundy_HCI_hNP1_Pro_ResponderAvgInten: CCTE's Proliferation Assay in human neuroprogenitor cells, Mundy Lab (AID 2284224; active means hit-call score of the fitted dose curve at least 0.9, where 1 is the maximum;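 further: human neural progenitor cells hNP1 derived from WA09 embryonic stem cells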). Put shortly:
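Proliferation read as average intensity of BrdU-positive cells, imaged at 26.25 h post-dosing: chemical exposure started after 40–44 h culture, BrdU during final 4 h, paraformaldehyde fixation. Positive-direction fit relative to DMSO.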

The nature of experiment [20]: CCTE_Mundy_HCI_hN2_NOG_NeuronCount: CCTE's Neurite Outgrowth Assay in human hN2 cells for Neuron Count, Mundy Lab (AID 2284221; active means hit-call score of the fitted dose curve at least 0.9, where 1 is the maximum). Put shortly:
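Read-out is the number of betaIII-tubulin-positive neurons imaged by automated high-content analysis, with DMSO as negative control.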

Molecules are shown by their SMILES. Several values for one entry are separate records, joined by “and”; a condition that tells them apart may be missing. Equal values may be shown once. Results filed as inconclusive are left out. A structure can be active in one record and inactive in another. Activity calls are given as the source filed them. How the source made its calls, unless noted: active means hit-call score of the fitted dose curve at least 0.9, where 1 is the maximum; inactive means score below 0.9.

Sequence of Tumor necrosis factor (Homo sapiens) (P01375 whole entry, looked up): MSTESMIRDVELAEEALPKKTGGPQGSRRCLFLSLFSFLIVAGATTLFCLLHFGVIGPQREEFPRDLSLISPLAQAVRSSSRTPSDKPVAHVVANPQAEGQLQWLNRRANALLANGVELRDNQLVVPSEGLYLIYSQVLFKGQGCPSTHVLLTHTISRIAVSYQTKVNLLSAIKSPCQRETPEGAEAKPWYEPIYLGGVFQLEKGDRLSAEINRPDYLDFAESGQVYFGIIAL

With `OC(Cn1cncn1)(Cn1cncn1)c1ccc(F)cc1F`, the molecule was called inactive in [1], in experiment [2], in experiment [3], in experiment [4], in [5] and in experiment [6]. Besides, the molecule was called inactive in experiment [7], in experiment [8], in [9] and in experiment [10].
Regarding `FC(F)C(F)(F)COCC1CO1` (stereo not given), the outcome in experiment [11], in experiment [12], in experiment [13], in [14], in [15] and in [16] was inactive. Also, the result in experiment [17] was inactive.
With `FC(F)=C(F)C(F)(F)C(F)(F)C(F)(F)C(F)(F)C(F)(F)C(F)(F)F`, the outcome in experiment [11], in experiment [12], in experiment [13], in experiment [14], in [15] and in experiment [16] was inactive. Besides, the outcome in experiment [17] was inactive.
`NCC(F)(F)C(F)(F)C(F)(F)C(F)(F)F`: the result in experiment [11], in experiment [12], in experiment [13], in experiment [14], in experiment [15] and in [16] was inactive. Also, the result in experiment [17] was inactive.
`c1ccc2c(c1)-c1cccc3c1c-2cc1ccccc13`: in experiment [18], the half-maximal activity concentration (AC50) is 4.53 µM (active).
For `S=P(N1CC1)(N1CC1)N1CC1`, the outcome in [11], in experiment [14], in [15], in [16] and in [17] was inactive. Besides, the half-maximal activity concentration (AC50) is 2.71 µM (active) in [12] and 8.1 µM (active) in [13].
Regarding `CC(C)C(=O)Nc1ccc([N+](=O)[O-])c(C(F)(F)F)c1`, in experiment [18], the result was inactive.
In the case of `Nc1ccn([C@@H]2O[C@H](CO)[C@@H](O)[C@@H]2O)c(=O)n1`, the concentration at half-maximal activity (AC50) was 7.42 µM (active) in experiment [1]; 9.69 µM (active) and 4.75 µM (active) in [2]; 9.08 µM (active) and 3.77 µM (active) in [3]; 11.9 µM (active) in [4]; 12.4 µM (active) in [5]; 12.4 µM (active) in [6]. Also, the AC50 in [9] was 12.6 µM (active) and 15 µM (active); in experiment [10], 11.7 µM (active); in [19], 9.56 nM (active) and 3.83 nM (active). In addition, the molecule was classed as inactive in [1], in experiment [4], in [5], in experiment [6] and in experiment [10].
`O=C(Cl)C(F)(F)C(F)(F)C(F)(F)C(=O)Cl`: the result in experiment [11], in experiment [12], in [13], in experiment [14], in experiment [15] and in experiment [16] was inactive. In addition, the outcome in experiment [17] was inactive.
In the case of `NC(=O)N1c2ccccc2C=Cc2ccccc21`, the outcome in [1], in experiment [2], in [3], in [4], in [5] and in experiment [6] was inactive. Besides, the molecule was called inactive in [7], in experiment [8], in [20], in experiment [9] and in experiment [10].
As to `OCCC(F)(F)C(F)(F)C(F)(F)C(F)(F)F`, the outcome in experiment [11], in [12], in experiment [13], in [14], in experiment [15] and in experiment [16] was inactive. Also, the result in experiment [17] was inactive.
As to `COc1cc2c(c(OC)c1OC)-c1ccc(OC)c(=O)cc1[C@@H](NC(C)=O)CC2`, the AC50 in experiment [1] is 0.0374 µM (active); in experiment [2], 17.2 nM (active); in experiment [3], 12.4 nM (active); in experiment [4] it was 0.0354 µM (active); in experiment [5], 0.0297 µM (active); in [6], 0.0302 µM (active). Also, the AC50 is 0.00966 µM (active) in experiment [7]; 0.00931 µM (active) in experiment [8]; 0.0262 µM (active) in experiment [20]; 440 nM (active) in [9]; 0.0427 µM (active) in experiment [10]. Also, the result in experiment [18] was inactive.
Consider `C[C@]12C=CC(=O)C=C1CC[C@H]1[C@@H]3C[C@@H](O)[C@](O)(C(=O)CO)[C@@]3(C)C[C@H](O)[C@@]12F`, for which the AC50 in [1] is 2.18 µM (active); in experiment [2], 22700 nM (active); in experiment [3], 19700 nM (active); in experiment [4], 2.59 µM (active); in experiment [5] it was 3 µM (active); in [6], 4.2 µM (active). Besides, the concentration at half-maximal activity (AC50) in [9] was 18800 nM (active); in experiment [10], 15 µM (active). Besides, the molecule was classed as inactive in experiment [19].
